Test results reported in article PMC11062922 (Nature Chemical Biology, 2023).
Where two headings read alike, the source gives them in different places.

Assays:
Parameters in all cases: species or system human, MV4-11 + K-562 + COLO205 + SK-N-BE2 + OVCAR-8
EPHB6 = settings: read-out: apparent Kd, n = 1
ERBB3 = settings: read-out: apparent Kd, compound concentrations: 100 nM and 1000 nM (sheet 'Samples'), n = 1
MAP4K5 = settings: read-out: apparent Kd; compound concentrations: 100 nM and 1000 nM (sheet 'Samples'), CATDS: 0.26674698552626502; n = 1
NLK = settings: read-out: apparent Kd; compound concentrations: 100 nM and 1000 nM (sheet 'Samples'), CATDS: 0.30347996318959403; n = 1
EGFR = settings: read-out: apparent Kd, compound concentrations: 100 nM and 1000 nM (sheet 'Samples'), n = 1
TTN = settings: read-out: apparent Kd; compound concentrations: 100 nM and 1000 nM (sheet 'Samples'), CATDS: 0.640536562241112; n = 1
RIPK2 = settings: read-out: apparent Kd, n = 1
FECH = settings: read-out: apparent Kd; compound concentrations: 100 nM and 1000 nM (sheet 'Samples'), CATDS: 0.40591450620250102; n = 1
PLK1 = settings: read-out: apparent Kd; compound concentrations: 100 nM and 1000 nM (sheet 'Samples'), CATDS: 0.65086071220868402; n = 1
PIK3CD = settings: read-out: apparent Kd, compound concentrations: 100 nM and 1000 nM (sheet 'Samples'), n = 1
EPHA5 = settings: read-out: apparent Kd, compound concentrations: 100 nM and 1000 nM (sheet 'Samples'), n = 1
EIF2AK1 = settings: read-out: apparent Kd; compound concentrations:100 nM and 1000 nM (sheet 'Samples'); n = 1
GAK = settings: read-out: apparent Kd, n = 1
MAPK11 = settings: read-out: apparent Kd; compound concentrations:100 nM and 1000 nM (sheet 'Samples'); n = 1
MAPK14 = settings: read-out: apparent Kd; compound concentrations:100 nM and 1000 nM (sheet 'Samples'); n = 1
MAPK8 = settings: read-out: apparent Kd; compound concentrations:100 nM and 1000 nM (sheet 'Samples'); n = 1
MAPK9 = settings: read-out: apparent Kd; compound concentrations:100 nM and 1000 nM (sheet 'Samples'); n = 1
MAPKAPK2 = settings: read-out: apparent Kd; compound concentrations:100 nM and 1000 nM (sheet 'Samples'); n = 1
PIP4K2C = settings: read-out: apparent Kd; compound concentrations:100 nM and 1000 nM (sheet 'Samples'); n = 1
SIK2 = settings: read-out: apparent Kd; compound concentrations:100 nM and 1000 nM (sheet 'Samples'); n = 1
SIK3 = settings: read-out: apparent Kd; compound concentrations:100 nM and 1000 nM (sheet 'Samples'); n = 1
TAOK2 = settings: read-out: apparent Kd; compound concentrations:100 nM and 1000 nM (sheet 'Samples'); n = 1
JAK2 = settings: read-out: apparent Kd; compound concentrations:100 nM and 1000 nM (sheet 'Samples'); n = 1
PRKACG = settings: read-out: apparent Kd; compound concentrations:100 nM and 1000 nM (sheet 'Samples'); n = 1
TESK2 = settings: read-out: apparent Kd; compound concentrations: 100 nM and 1000 nM (sheet 'Samples'), CATDS: 0.39865436806100402; n = 1
PGK1 = settings: read-out: apparent Kd; compound concentrations:100 nM and 1000 nM (sheet 'Samples'); n = 1
EPHA1 = settings: read-out: apparent Kd; compound concentrations: 100 nM and 1000 nM (sheet 'Samples'), CATDS: 0.132169396234084; n = 1
EPHA2 = settings: read-out: apparent Kd; compound concentrations: 100 nM and 1000 nM (sheet 'Samples'), CATDS: 7.9638266315165504E-2; n = 1
EPHA4 = settings: read-out: apparent Kd; compound concentrations: 100 nM and 1000 nM (sheet 'Samples'), CATDS: 5.73813509995778E-2; n = 1
EPHB2 = settings: read-out: apparent Kd; compound concentrations: 100 nM and 1000 nM (sheet 'Samples'), CATDS: 6.01599429552135E-2; n = 1
EPHB4 = settings: read-out: apparent Kd; compound concentrations: 100 nM and 1000 nM (sheet 'Samples'), CATDS: 8.2169743824678607E-2; n = 1
HSP90B1 = settings: read-out: apparent Kd; compound concentrations: 100 nM and 1000 nM (sheet 'Samples'), CATDS: 5.9403199864953501E-2; n = 1
MAP4K4 = settings: read-out: apparent Kd; compound concentrations: 100 nM and 1000 nM (sheet 'Samples'), CATDS: 6.0397447549850998E-2; n = 1
RIPK3 = settings: read-out: apparent Kd; compound concentrations: 100 nM and 1000 nM (sheet 'Samples'), CATDS: 0.17935532425018; n = 1
TGFBR2 = settings: read-out: apparent Kd; compound concentrations: 100 nM and 1000 nM (sheet 'Samples'), CATDS: 9.6643303505933295E-2; n = 1
TNIK = settings: read-out: apparent Kd; compound concentrations: 100 nM and 1000 nM (sheet 'Samples'), CATDS: 7.16657274929937E-2; n = 1
[1] = compound concentrations:100 nM and 1000 nM (sheet 'Samples')

Nc1ncc(-c2ccncc2)c2scc(-c3ccc4c(c3)CCN4C(=O)Cc3ccccc3)c12 [GSK2592465A]
potency estimated from few doses (EPHB6; compound concentrations: 100 nM and 1000 nM (sheet 'Samples'), CATDS: 0.25930053020636601): 885 nM
potency estimated from few doses (ERBB3; CATDS: 0.19609805104920999): 1700 nM
potency estimated from few doses (MAP4K5): 837 nM
potency estimated from few doses (NLK): 660 nM

c1ccc(COc2ccc(Nc3ncnc4ccc(-c5ccco5)cc34)cc2)cc1 [GW284372X]
potency estimated from few doses (EGFR; CATDS: 0.410036232309059): 781 nM
potency estimated from few doses (TTN): 304 nM

CS(=O)(=O)CCNCc1coc(-c2ccc3ncnc(Nc4ccc(OCc5ccccc5)cc4)c3c2)c1 [GW566221B]
potency estimated from few doses (EGFR; CATDS: 0.90978509927548601): 43.8 nM
potency estimated from few doses (RIPK2; compound concentrations: 100 nM and 1000 nM (sheet 'Samples'), CATDS: 0.34472781375122202): 839 nM

Fc1cccc(COc2ccc(Nc3ncnc4sc(-c5ccco5)cc34)cc2Cl)c1 [GSK969786A]
potency estimated from few doses (EGFR; CATDS: 1): 815 nM

NC(=O)c1sc(-n2cnc3ccccc32)cc1OCc1ccccc1F [GSK1024306A]
potency estimated from few doses (FECH): 2130 nM
potency estimated from few doses (PLK1): 781 nM

Cl.O=S(=O)(c1cccc(F)c1)c1ccc(Nc2ncnc3cc(Br)sc23)cc1Cl [GSK306886A]
potency estimated from few doses (EGFR; CATDS: 0.33527903035184697): 1350 nM
potency estimated from few doses (PIK3CD; CATDS: 0.982888258017659): 11.9 nM

CS(=O)(=O)CCN(CC#N)Cc1ccc(-c2ccc3ncnc(Nc4ccc(OCc5cccc(F)c5)c(Cl)c4)c3c2)o1 [GW616030X]
potency estimated from few doses (EGFR; CATDS: 1): 244 nM

Cc1cc(-c2ccco2)cc(C)c1/C=C/c1cncc(-c2nn[nH]n2)c1.Cl [GW458344A]
potency estimated from few doses (EPHB6; [1]): 401 nM

Cn1cc(C2=C(c3c[nH]c4ccccc34)C(=O)NC2=O)c2ccccc21 [RO0317884-000]
potency estimated from few doses (EPHA5; CATDS: 0.352465913660859): 1650 nM
potency estimated from few doses (PIK3CD; CATDS: 0.85995893919281496): 146 nM

Cl.c1ccc(Cn2ncc3cc(Nc4ncnc5ccccc45)ccc32)cc1 [GW273749A]
potency estimated from few doses (EGFR; CATDS: 1): 25.4 nM

Cn1c(=O)c(-c2ccccc2Cl)cc2cnc(NC3CCOCC3)nc21 [RO3303470-000]
potency estimated from few doses (EIF2AK1): 1090 nM
potency estimated from few doses (GAK; [1]): 695 nM
potency estimated from few doses (MAPK11): 20.2 nM
potency estimated from few doses (MAPK14): 24 nM
potency estimated from few doses (MAPK8): 318 nM
potency estimated from few doses (MAPK9): 202 nM
potency estimated from few doses (MAPKAPK2): 12.5 nM
potency estimated from few doses (PIP4K2C): 1140 nM
potency estimated from few doses (RIPK2; [1]): 503 nM
potency estimated from few doses (SIK2): 1330 nM
potency estimated from few doses (SIK3): 604 nM
potency estimated from few doses (TAOK2): 1880 nM

O=C(O)C(F)(F)F.O=S1CCN(Cc2ccc(-c3ccc4ncnc(Nc5ccc(OCc6cccc(F)c6)c(Cl)c5)c4c3)o2)CC1 [GW576609A]
potency estimated from few doses (EGFR; CATDS: 0.496271215913483): 306 nM
potency estimated from few doses (JAK2): 1050 nM
potency estimated from few doses (PRKACG): 781 nM

Cl.O=S(=O)(CCNCc1ccc(-c2ccc3ncnc(Nc4ccc(OCc5cccc(F)c5)c(Cl)c4)c3c2)o1)c1ccccc1 [GW633459A]
potency estimated from few doses (EGFR; CATDS: 0.67043836864821504): 597 nM
potency estimated from few doses (TESK2): 1830 nM

CS(=O)(=O)CCNCc1nc(-c2ccc3ncnc(Nc4ccc(OCc5cccc(F)c5)c(Cl)c4)c3c2)cs1.Cl [GW583340C]
potency estimated from few doses (EGFR; CATDS: 0.528390210256103): 96.3 nM
potency estimated from few doses (PGK1): 119 nM

C#Cc1cccc(Nc2ncnc3cc(OC)c(OC4CCN(C)CC4)cc23)c1 [BI00007366]
potency estimated from few doses (EGFR; CATDS: 0.27319466125259201): 1300 nM
potency estimated from few doses (GAK; compound concentrations: 100 nM and 1000 nM (sheet 'Samples'), CATDS: 0.38094365160878402): 634 nM
potency estimated from few doses (RIPK2; compound concentrations: 100 nM and 1000 nM (sheet 'Samples'), CATDS: 0.36838569788984799): 674 nM

Cl.Nc1c(C(=O)c2ccc(CCCN3CCOCC3)cc2)cnn1-c1ccc(F)cc1 [RO1153427-001]
potency estimated from few doses (ERBB3; CATDS: 1): 1820 nM

Nc1ncc(-c2cccc(S(N)(=O)=O)c2)c2scc(-c3ccc(F)c(Cl)c3)c12 [GW856804X]
potency estimated from few doses (EPHA1): 306 nM
potency estimated from few doses (EPHA2): 758 nM
potency estimated from few doses (EPHA4): 1770 nM
potency estimated from few doses (EPHA5; CATDS: 6.5260226509332095E-2): 1210 nM
potency estimated from few doses (EPHB2): 1530 nM
potency estimated from few doses (EPHB4): 710 nM
potency estimated from few doses (GAK; compound concentrations: 100 nM and 1000 nM (sheet 'Samples'), CATDS: 7.0423696237644606E-2): 1000 nM
potency estimated from few doses (HSP90B1): 1590 nM
potency estimated from few doses (MAP4K4): 1510 nM
potency estimated from few doses (RIPK2; compound concentrations: 100 nM and 1000 nM (sheet 'Samples'), CATDS: 0.101348300005731): 475 nM
potency estimated from few doses (RIPK3): 196 nM
potency estimated from few doses (TGFBR2): 518 nM
potency estimated from few doses (TNIK): 961 nM
